The source of these data is paper PMC4336329 (PLoS ONE, 2015).

The whole screen tested about 310,000 compounds, of which about 14,000 (4.5%) showed an effect of 50% or more. Effects have a minus sign here. The entries come from a sample that favours strong results as a whole.
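Note: peak tail current of the secondary pulse compared with the same well before compound.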

Sequence of human ether-à-go-go-related gene (hERG) potassium channel (Q12809 whole entry, looked up): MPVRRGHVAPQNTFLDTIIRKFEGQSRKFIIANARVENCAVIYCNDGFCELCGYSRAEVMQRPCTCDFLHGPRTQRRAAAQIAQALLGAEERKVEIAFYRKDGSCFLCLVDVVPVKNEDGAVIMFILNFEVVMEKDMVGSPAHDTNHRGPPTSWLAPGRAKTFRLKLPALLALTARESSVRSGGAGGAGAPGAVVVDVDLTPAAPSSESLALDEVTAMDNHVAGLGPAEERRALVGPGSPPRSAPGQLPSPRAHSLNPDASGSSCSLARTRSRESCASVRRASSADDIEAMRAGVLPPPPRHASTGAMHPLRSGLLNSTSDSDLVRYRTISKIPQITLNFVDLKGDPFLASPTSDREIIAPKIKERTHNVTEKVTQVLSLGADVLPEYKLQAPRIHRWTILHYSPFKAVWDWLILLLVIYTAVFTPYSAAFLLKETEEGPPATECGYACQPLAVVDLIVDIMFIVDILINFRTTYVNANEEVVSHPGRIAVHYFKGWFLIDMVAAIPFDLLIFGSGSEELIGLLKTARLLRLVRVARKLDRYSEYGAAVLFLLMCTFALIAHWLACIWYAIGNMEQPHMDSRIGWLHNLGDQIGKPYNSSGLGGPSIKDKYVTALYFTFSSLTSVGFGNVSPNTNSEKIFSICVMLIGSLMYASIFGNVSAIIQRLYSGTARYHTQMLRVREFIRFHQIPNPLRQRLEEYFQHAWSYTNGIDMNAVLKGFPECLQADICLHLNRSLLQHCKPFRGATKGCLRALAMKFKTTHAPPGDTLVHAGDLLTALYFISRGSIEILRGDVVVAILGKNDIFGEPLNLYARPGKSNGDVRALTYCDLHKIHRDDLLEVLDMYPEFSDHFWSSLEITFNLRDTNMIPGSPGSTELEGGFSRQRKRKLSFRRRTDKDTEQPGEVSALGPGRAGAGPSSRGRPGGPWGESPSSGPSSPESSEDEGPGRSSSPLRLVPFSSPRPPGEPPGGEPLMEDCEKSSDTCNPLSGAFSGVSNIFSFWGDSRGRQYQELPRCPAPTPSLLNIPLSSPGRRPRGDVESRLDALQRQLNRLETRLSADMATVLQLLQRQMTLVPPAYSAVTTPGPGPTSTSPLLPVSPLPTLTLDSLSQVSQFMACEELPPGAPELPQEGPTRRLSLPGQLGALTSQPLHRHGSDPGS

The assay addresses human ether-à-go-go-related gene (hERG) potassium channel (human, UniProt Q12809). Briefly: primary screen, population patch clamp on CHO cells stably expressing hERG; higher = less effect of the substance.
`Cn1cnnc1SCC(=O)Nc1cccc(S(=O)(=O)N2CCCCCC2)c1`: the “hERG current change (%, negative = inhibition) at 10uM” value was -17.4%.

For the compound `CN(C)CCCN(Cc1ccccc1)C(=S)Nc1ccc(SC(F)F)cc1`, the “hERG current change (%, negative = inhibition) at 10uM” value is listed as -75.1%.

Consider `CCc1cc(=O)oc2c(CNC(Cc3ccccc3)C(=O)O)c(O)ccc12` (stereo not drawn), for which the “hERG current change (%, negative = inhibition) at 10uM” value is reported as 9.3%.

For the compound `O=C(CSc1ccc2nnc(-c3cccnc3)n2n1)Nc1ccccc1`, the “hERG current change (%, negative = inhibition) at 10uM” value is on record as -17.8%.

In the case of `CCCOc1ccc(N2C(=O)CC(N(CCc3ccc(OC)cc3)C(=O)c3cccc(F)c3)C2=O)cc1` (stereo not drawn), the “hERG current change (%, negative = inhibition) at 10uM” value is -8.44%.

For `O=S(=O)(c1cccc(C(F)(F)F)c1)N1CCC(CO)(CCCc2ccccc2)CC1`, the “hERG current change (%, negative = inhibition) at 10uM” value amounted to -6.59%.

Turning to `Cc1[nH]c2c(Cl)cccc2c(=O)c1CN1CCCC1`, the “hERG current change (%, negative = inhibition) at 10uM” value is -10.6%.

Turning to `C=C(Br)Cn1c(CCCC)nc2ccccc21`, the “hERG current change (%, negative = inhibition) at 10uM” value was -21.6%.

In the case of `Cc1ccc(NC(=O)C(c2ccccc2)N2CCN(CC(=O)NC3CC3)CC2)cc1Cl` (stereo not drawn), the “hERG current change (%, negative = inhibition) at 10uM” value was determined as -46.7%.

Take `CCOc1ccc(NC(=O)c2ccc(N3CC4CC(C3)c3cccc(=O)n3C4)c(N)c2)cc1` (stereo not drawn): the “hERG current change (%, negative = inhibition) at 10uM” value was found to be -21.7%.

Regarding `CCN(CC)c1ccc(N=Cc2c(O)n(-c3ccc(Cl)cc3)c(=O)[nH]c2=O)cc1`, the “hERG current change (%, negative = inhibition) at 10uM” value is recorded as 14.5%.

As to `CCOC(=O)c1cc(S(=O)(=O)N2CCc3ccccc32)cn1C`, the “hERG current change (%, negative = inhibition) at 10uM” value is recorded as -0.504%.

Regarding `Cc1ccc2nc(-c3cccnc3)oc2c1`, the “hERG current change (%, negative = inhibition) at 10uM” value is on record as 5.22%.

Consider `COCCCNC(=O)c1ccc2c(c1)nc(C)n2-c1cccc(C)c1`, for which the “hERG current change (%, negative = inhibition) at 10uM” value was 6.05%.

`COc1ccc(CN2CCC(C(=O)c3ccc(F)cc3)CC2)cc1`: the “hERG current change (%, negative = inhibition) at 10uM” value is given as -78.4%.

In the case of `Cn1cc(CN2CCCC(C(=O)c3cccs3)C2)c(-c2cccc(Cl)c2)n1` (stereo not drawn), the “hERG current change (%, negative = inhibition) at 10uM” value came to -39.2%.

As for `Fc1ccc(/C=N/NC(=S)Nc2ccc(Cl)cc2)cc1F`, the “hERG current change (%, negative = inhibition) at 10uM” value is reported as 9.62%.

With `COc1cccc(CN2CCC(Oc3ccc(C(=O)N4CCCCC4)cc3)CC2)c1`, the “hERG current change (%, negative = inhibition) at 10uM” value is on record as -25.3%.

With `Cc1cc(C)cc(N(CC(=O)Nc2ccccc2-c2ccccc2)S(=O)(=O)c2ccccc2)c1`, the “hERG current change (%, negative = inhibition) at 10uM” value is given as 13.1%.

In the case of `CCOC(=O)c1ccc(NC(=S)N(CCCN2CCN(CC)CC2)Cc2ccco2)cc1`, the “hERG current change (%, negative = inhibition) at 10uM” value is recorded as -76.5%.

Turning to `O=C(NCc1ccc(F)cc1)C1Cc2ccccc2CN1C(=O)c1ccco1` (stereo not drawn), the “hERG current change (%, negative = inhibition) at 10uM” value was -42.1%.

For the compound `CC(Oc1ccc(Br)cc1)C(=O)NC1CCN(Cc2ccccc2)CC1` (stereo not drawn), the “hERG current change (%, negative = inhibition) at 10uM” value was -80.4%.

With `Cc1cc(C)c2nc(N3CCN(C(=O)c4cccs4)CC3)sc2c1`, the “hERG current change (%, negative = inhibition) at 10uM” value was found to be 0.575%.

For the compound `Nc1c(N(Cc2ccco2)C(=O)COc2ccccc2F)c(=O)[nH]c(=O)n1Cc1ccccc1`, the “hERG current change (%, negative = inhibition) at 10uM” value is reported as 0.883%.
